This passage reports growth results from PubChem BioAssay (NCI).

The test system of the test is HL-60(TB) leukemia. Nature of the test: NCI-60 one-dose screen, 48 h (100 = growth as untreated, 0 = no growth, -100 = all killed). The note with it: 10 µM unless noted.

Each structure is given as a SMILES string. About 83,000 compounds went through this panel and 20% of them were active in at least one assay; those are over-represented in the sample as a whole.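 Note: values are percent growth. 100 is the growth of untreated cells, values between 100 and 0 indicate rising inhibition; between -100 and 0 indicates cell death.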 The source made the active and inactive calls. How the source made its calls: active means growth percent below 10; inactive means the rest.

In the case of `S=c1nc2[nH]c3ccccc3c2n[nH]1`, the growth was 148% (inactive).

`CNC(=O)c1c(NC(=O)c2ccc(C(C)C)cc2)sc2c1CCC(=O)C2`: the growth was -13.9% (active). In the case of `COc1ccc(/C=C2\CN(Cc3cn(CCCNc4ccnc5cc(Cl)ccc45)nn3)C/C(=C\c3ccc(OC)c(OC)c3)C2=O)cc1OC` it was -38% (active).

As to `[O-][n+]1c2ccccc2[n+]([O-])c2c3ccccc3[nH]c21`, the growth was 100% (inactive). Turning to `C=CCCCCCCCCC(=O)OC(C)C`, the growth was 117% (inactive). With `CCOC(=O)CN(c1sc(C)c(C)c1C(=O)OCC)S(=O)(=O)c1ccc(C)cc1` the figure was 94.2% (inactive).

As to `COc1cc(CCNc2cnc3cc(N)cc(N)c3n2)cc(OC)c1`, the growth was 27.9% (inactive). With `O=C(O)CCCN1C(=O)CSC1=S`, the growth was 103% (inactive).

Consider `COc1cc(CCCO)c(OC)c(OC)c1OC`, for which the growth is 98.4% (inactive). With `CCN1Cc2nc3sc(C)c(C)c3c(=O)n2C=C1C` the figure was 1.07% (active); with `CC(C)C1=C[C@@]23CC[C@@H]4[C@](C)(CCC[C@@]4(C)C(=O)N4CCCNCC4)[C@H]2C[C@@H]1[C@H]1C(=O)CCC(=O)[C@H]13`, 100% (inactive). With `CC(C)(C)c1cc(C=O)cc(C(C)(C)C)c1O` the figure was -23.5% (active); with `Cc1ccc(-n2c(-c3ccccc3)c(-c3ccccc3)c3c(SCC(=O)n4[nH]c(N)cc4=O)ncnc32)cc1`, 102% (inactive); with `CC(=O)N1CC(Nc2ccc(OC(F)(F)F)cc2)=CC1=O`, -8.58% (active). With `CCCCNC(=O)NS(=O)(=O)c1ccc(N2N=C(c3ccc(C)cc3C)CC2c2ccc(N(C)C)cc2)cc1` (stereo unspecified) the figure was 14.4% (inactive); with `Cc1ccc(C(=O)C2C(=O)C3CCC2C3)cc1` (stereo unspecified), 98.3% (inactive). On to `C=C(C)[C@@H]1CC[C@]2(C(=O)N3CCN(C)CC3)CC[C@]3(C)[C@H](CC[C@@H]4[C@@]5(C)C/C(=C/c6cccnc6)C(=O)C(C)(C)[C@@H]5CC[C@]43C)[C@@H]12`, for which the growth is -4.95% (active). In the case of `CCOC(=O)N1C=CC2C=CC1C1C=CC=CC2N1C(=O)OCC` (stereo unspecified) it was 104% (inactive). With `CCN(CC)CCN1CNC(=S)NC1` the figure was 78.8% (inactive). In the case of `COC(=O)c1nc(=S)[nH]c(C(=O)OC)c1C(=O)c1ccc(OC)cc1` it was 107% (inactive). For the molecule `C/C(=N\NC(=O)CSc1nc2ccccc2c(=O)n1Cc1ccc(S(N)(=O)=O)cc1)c1ccc(F)cc1`, the growth was 101% (inactive). With `CC(=O)[C@H]1CC[C@]2(C)[C@@H]1CC[C@@H]1[C@@]3(C)C/C(=C/c4cccnc4)C(=O)C(C)(C)[C@@H]3CC[C@]12C` the figure was 8.47% (active); with `CCCOC(=O)c1ccc2c(c1)[N+](=O)C(C(=O)c1ccccc1)=C(C(F)(F)F)[N+]2=O`, -71.6% (active); with `O=C(CSc1nc2ccc([N+](=O)[O-])cc2[nH]1)Nc1cccc([N+](=O)[O-])c1`, 57.5% (inactive).

For the molecule `O=C(O)c1cn(C2CC2)c2cc(N3CCN(C(=O)N4CCOCC4)CC3)c(F)cc2c1=O`, the growth is 90.3% (inactive). As to `N#Cc1ccc(NC2c3ccccc3CC2O)cc1` (stereo unspecified), the growth was 78.7% (inactive). In the case of `Cc1ccc(NC(=S)/N=c2/n(-c3ccccc3)nc3n2CCN3C2=NCCN2)cc1` it was 156% (inactive). With `C1CN(CC2CCC(CN3CCOCC3)O2)CCO1` (stereo unspecified) the figure was 87% (inactive). In the case of `Cc1nc(Nc2ccc(NC(=S)Nc3ccccc3)cc2)nc2nc(SCc3ccccc3)[nH]c(=O)c12` it was 76% (inactive). As for `CCCCCSB(SCCCCC)c1ccccc1`, the growth is 104% (inactive). With `CCNCCNc1cc(C2CCCC2)c(C#N)c2nc3ccccc3n12` the figure was -59.3% (active).

On to `CCN1CCN(c2nc(C)cc(N(CCCNc3ccnc4cc(Cl)ccc34)Cc3ccco3)n2)CC1`, for which the growth was 37.5% (inactive). In the case of `COc1ccc(NC(=O)c2cccc(C3CCc4c(cc(OC)c(OC)c4OC)O3)c2)cc1` (stereo unspecified) it was -8.38% (active); in that of `COc1ccc2c(=O)c(OC)c(-c3cc(OC)c(OC)c(OC)c3)oc2c1`, 85.1% (inactive); in that of `CC(=O)N1CCN(CCNC(=O)n2cc(-c3ccncc3)c(-c3ccc(O)c(Cl)c3)n2)CC1`, 106% (inactive). With `CCC(=O)Oc1ccc2ccccc2c1` the figure was 103% (inactive).
